Assay results taken from PubChem BioAssay (Tox21).
Inconclusive results are not listed. Some compounds were tested as several samples or in several runs, with calls that do not always agree. Active and inactive are the calls of the source. Unless noted, calls follow the shape of the full dose curve.

Columns and labels:
[1] = Nuclear factor erythroid 2-related factor 2/antioxidant responsive element (Nrf2/ARE) small molecule agonists: qHTS cell viability counter screen in human keratinocytes (AID 1919968; active = well fitted curve in the direction sought with a large enough effect in the repeat runs; an effect the other way counts as inactive or inconclusive; also: nearly all actives have a fitted effect of over 55% in size; also: potency is read from the fitted curve at half-maximal effect)
Outline: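 Parallel cytotoxicity read: KeratinoSens HaCaT cells, compound treatment 23 h, viability by CellTiter-Fluor fluorescence 1 h post-reagent.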

[2] = Nuclear factor erythroid 2-related factor 2/antioxidant responsive element (Nrf2/ARE) small molecule agonists: luciferase reporter gene qHTS assay in human keratinocytes (AID 1919969); also: nearly all actives have a fitted effect of over 35% in size
[3] = biological target: Gonadotropin-releasing hormone receptor (Homo sapiens) (UniProt P30968); experiment: Human gonadotropin-releasing hormone receptor (GnRHR) small molecule agonists, calcium flux assay in GnRHR-HEK293 cells (AID 1920063); also: nearly all actives have a fitted effect of over 35% in size
Sequence of Gonadotropin-releasing hormone receptor (Homo sapiens) (P30968 whole entry, looked up): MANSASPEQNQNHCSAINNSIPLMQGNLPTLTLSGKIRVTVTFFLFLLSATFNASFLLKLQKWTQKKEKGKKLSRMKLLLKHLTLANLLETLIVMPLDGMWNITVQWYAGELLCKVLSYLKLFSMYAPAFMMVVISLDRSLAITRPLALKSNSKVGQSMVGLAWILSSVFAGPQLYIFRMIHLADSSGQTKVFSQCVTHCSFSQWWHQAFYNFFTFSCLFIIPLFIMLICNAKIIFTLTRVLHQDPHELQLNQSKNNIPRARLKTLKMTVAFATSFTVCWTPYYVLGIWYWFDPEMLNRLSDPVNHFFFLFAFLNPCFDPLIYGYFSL
Outline: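 Calcium flux, agonist mode, human GnRHR stably integrated in HEK293; dye 1 h at 37 C before compound; Ex/Em=480/540 kinetic read, 3 min; 15 concentrations, triplicate.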

[4] = biological target: KiSS-1 receptor (Homo sapiens) (UniProt Q969F8); experiment: Human kisspeptin (KISS1R) small molecule agonists, calcium flux assay in KISS1R-HEK293 cells (AID 1920064; active = well fitted curve in the direction sought with a large enough effect in the repeat runs; an effect the other way counts as inactive or inconclusive)
Sequence of KiSS-1 receptor (Homo sapiens) (Q969F8 whole entry, looked up): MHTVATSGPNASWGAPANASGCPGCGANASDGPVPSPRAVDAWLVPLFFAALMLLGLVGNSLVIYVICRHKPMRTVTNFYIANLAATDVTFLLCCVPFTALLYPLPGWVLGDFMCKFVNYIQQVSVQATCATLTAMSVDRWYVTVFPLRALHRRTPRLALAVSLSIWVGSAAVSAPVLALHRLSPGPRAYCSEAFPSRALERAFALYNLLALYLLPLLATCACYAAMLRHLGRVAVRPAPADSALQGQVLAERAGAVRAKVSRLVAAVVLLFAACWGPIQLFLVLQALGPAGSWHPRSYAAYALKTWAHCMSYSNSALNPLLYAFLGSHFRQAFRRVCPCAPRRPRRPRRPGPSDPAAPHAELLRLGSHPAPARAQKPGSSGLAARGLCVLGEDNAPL
Outline: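 Triplicate 15-concentration series were applied to dye-loaded human KISS1R HEK293 cells, and agonist-evoked calcium fluorescence was captured for 3 min.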

[5] = G protein-coupled receptor (GPCR) small molecule agonists, calcium flux assay: HEK293 wild type cell line counter screen (AID 1920065)
Outline: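 Non-specific calcium responders were flagged by adding DMSO-dissolved compounds to dye-loaded cells and reading 480/540 nm fluorescence each second for 3 min; ATP served as positive control.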

[6] = p53 small molecule agonists, cell-based qHTS assay with human liver microsomes (AID 1963577)
Outline: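 Fluorescence of the beta-lactamase reporter in p53RE-bla cells, detected with LiveBLAzer substrate (2 h, room temperature, dark), served as the read-out after 16 h compound exposure at 37 C with human liver microsomes and NADPH, each 0.5 mg/mL final.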

[7] = p53 small molecule agonists, cell-based qHTS assay with rat liver microsomes (AID 1963578)
Outline: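 Cells carrying a p53 response element–beta-lactamase reporter were plated and rested 5 h, then dosed with compound in DMSO plus rat liver microsomes and NADPH, each at 0.5 mg/mL final. After 16 h at 37 C, LiveBLAzer substrate was added for 2 h.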

[8] = p53 small molecule agonists, cell-based qHTS assay with human liver microsomes: qHTS cell viability counter screen (AID 1963579); also: nearly all actives have a fitted effect of over 45% in size; also: potency is read from the fitted curve at half-maximal effect
Outline: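 Cytotoxicity counter screen: p53RE-bla, 4,000 cells/well; 5 h settle, 37 C/5% CO2; cpd + HLM 0.5 mg/mL + NADPH 0.5 mg/mL (final); 16 h, 37 C; CellTiter-Glo, 30 min RT, luminescence.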

[9] = p53 small molecule agonists, cell-based qHTS assay with rat liver microsomes: qHTS cell viability counter screen (AID 1963580); also: nearly all actives have a fitted effect of over 45% in size
Outline: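 Cytotoxicity counter screen: intracellular ATP measured by CellTiter-Glo luminescence in the same wells as the beta-lactamase reporter read, on HCT-116 p53RE-bla cells exposed 16 h at 37 C to compounds with rat liver microsomes and NADPH, each 0.5 mg/mL final.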

[10] = p53 small molecule agonists, cell-based qHTS assay: qHTS cell viability counter screen (AID 1963581); also: nearly all actives have a fitted effect of over 45% in size
Outline: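 Multiplexed with the reporter read, a CellTiter-Glo step (30 min, room temperature) gauges ATP-based viability of HCT-116 p53RE-bla cells after 16 h compound incubation at 37 C.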

[11] = p53 small molecule agonists, cell-based qHTS assay (AID 1963582; active = well fitted activation curve with a large enough effect in the signal ratio in the repeat runs, not every such curve was filed as active; the % refers to the signal ratio)
Outline: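 Beta-lactamase reporter cells (p53RE-bla) treated with compounds for 16 h at 37 C; FRET substrate, 2 h, room temperature; fluorescence intensity.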

[12] = biological target: 5-hydroxytryptamine receptor 2A (Homo sapiens) (UniProt P28223); experiment: 5-hydroxytryptamine receptor 2A (HTR2A) small molecule antagonists, cell-based qHTS assay (AID 1963586); also: nearly all actives have a fitted effect of over 45% in size
Sequence of 5-hydroxytryptamine receptor 2A (Homo sapiens) (P28223 whole entry, looked up): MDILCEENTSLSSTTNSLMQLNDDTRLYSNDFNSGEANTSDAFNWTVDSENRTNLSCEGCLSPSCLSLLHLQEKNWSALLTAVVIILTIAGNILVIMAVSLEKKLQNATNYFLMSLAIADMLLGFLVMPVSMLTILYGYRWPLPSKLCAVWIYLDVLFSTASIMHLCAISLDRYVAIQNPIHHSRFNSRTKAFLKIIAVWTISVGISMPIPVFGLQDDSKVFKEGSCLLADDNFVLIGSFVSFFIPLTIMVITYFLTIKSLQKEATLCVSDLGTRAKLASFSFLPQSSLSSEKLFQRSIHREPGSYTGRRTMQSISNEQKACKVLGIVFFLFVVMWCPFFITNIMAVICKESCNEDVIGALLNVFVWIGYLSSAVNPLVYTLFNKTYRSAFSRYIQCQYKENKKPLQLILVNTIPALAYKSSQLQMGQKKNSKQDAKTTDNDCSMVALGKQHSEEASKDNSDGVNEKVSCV
Outline: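 CHO cells stably expressing human HTR2A were plated for 18 h at 37 C, then loaded with calcium dye for 1 h. Compounds were preincubated 5 min at room temperature before DOI (4 nM solution) was added. Kinetic fluorescence was read for 3 min.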

[13] = biological target: 5-hydroxytryptamine receptor 2A (Homo sapiens) (UniProt P28223); experiment: 5-hydroxytryptamine receptor 2A (HTR2A) small molecule agonists, cell-based qHTS assay (AID 1963587); also: nearly all actives have a fitted effect of over 30% in size
Outline: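 CHO cells stably expressing human HTR2A, plated 18 h, loaded with calcium dye 1 h at 37 C. Agonist mode: compounds added and intracellular calcium fluorescence recorded kinetically for 2 min at 1 sec intervals.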

[14] = biological target: Muscarinic acetylcholine receptor M1 (Homo sapiens) (UniProt P11229); experiment: Cholinergic receptor muscarinic 1 (CHRM1) small molecule antagonists, cell-based qHTS assay (AID 1963588); also: nearly all actives have a fitted effect of over 40% in size
Sequence of Muscarinic acetylcholine receptor M1 (Homo sapiens) (P11229 whole entry, looked up): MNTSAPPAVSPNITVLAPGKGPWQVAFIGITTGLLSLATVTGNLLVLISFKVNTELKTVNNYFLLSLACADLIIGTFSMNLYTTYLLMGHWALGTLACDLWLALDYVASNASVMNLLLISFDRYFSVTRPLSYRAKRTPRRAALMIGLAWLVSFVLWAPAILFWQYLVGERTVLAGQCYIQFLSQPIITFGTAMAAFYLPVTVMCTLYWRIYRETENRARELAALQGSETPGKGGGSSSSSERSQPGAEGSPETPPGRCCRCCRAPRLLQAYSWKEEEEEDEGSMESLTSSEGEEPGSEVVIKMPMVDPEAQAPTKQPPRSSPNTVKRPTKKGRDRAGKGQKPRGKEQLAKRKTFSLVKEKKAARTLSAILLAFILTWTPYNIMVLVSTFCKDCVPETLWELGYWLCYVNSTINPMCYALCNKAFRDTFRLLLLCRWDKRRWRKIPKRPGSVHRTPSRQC
Outline: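 Compounds were tested at 15 concentrations in three independent runs. Dye-loaded CHRM1-CHO cells were exposed 5 min at room temperature before stimulation by acetylcholine added at 50nM. Intracellular calcium was read kinetically on FDSS for 3 min.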

[15] = biological target: Muscarinic acetylcholine receptor M1 (Homo sapiens) (UniProt P11229); experiment: Cholinergic receptor muscarinic 1 (CHRM1) small molecule agonists, cell-based qHTS assay (AID 1963589); also: nearly all actives have a fitted effect of over 35% in size
Outline: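 qHTS, 15-point titration, 3 independent runs: compounds pin-transferred onto dye-loaded CHRM1-CHO cells (human M1), calcium fluorescence followed every second to detect agonism.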

[16] = cAMP Responsive Elements (CRE) small molecule agonists, cell-based qHTS assay (AID 1963590)
Outline: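 Quantitative HTS for CRE agonists: HEK 293T CRE-bla cells, overnight plating, 3 h compound incubation at 37 C/5% CO2, then 2 h room-temperature LiveBLAzer B/G FRET substrate loading.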

[17] = cAMP Responsive Elements (CRE) small molecule antagonists, cell-based qHTS assay (AID 1963591; active = well fitted inhibition curve with a large enough effect in the signal ratio in the repeat runs, not every such curve was filed as active; the % refers to the signal ratio)
Outline: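 Fluorescence intensity from cleaved LiveBLAzer B/G substrate (2 h, room temperature) quantified CRE-bla activity in HEK 293T cells exposed 3 h to compound with 0.25 uM final NKH477.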

[18] = biological target: Beta-2 adrenergic receptor (Homo sapiens) (UniProt P07550); experiment: Adrenergic beta2 receptor (ADRB2) small molecule antagonists, cell-based qHTS assay (AID 1963592); also: series mostly up to about 92 µM; nearly all actives have a fitted effect of over 50% in size
Sequence of Beta-2 adrenergic receptor (Homo sapiens) (P07550 whole entry, looked up): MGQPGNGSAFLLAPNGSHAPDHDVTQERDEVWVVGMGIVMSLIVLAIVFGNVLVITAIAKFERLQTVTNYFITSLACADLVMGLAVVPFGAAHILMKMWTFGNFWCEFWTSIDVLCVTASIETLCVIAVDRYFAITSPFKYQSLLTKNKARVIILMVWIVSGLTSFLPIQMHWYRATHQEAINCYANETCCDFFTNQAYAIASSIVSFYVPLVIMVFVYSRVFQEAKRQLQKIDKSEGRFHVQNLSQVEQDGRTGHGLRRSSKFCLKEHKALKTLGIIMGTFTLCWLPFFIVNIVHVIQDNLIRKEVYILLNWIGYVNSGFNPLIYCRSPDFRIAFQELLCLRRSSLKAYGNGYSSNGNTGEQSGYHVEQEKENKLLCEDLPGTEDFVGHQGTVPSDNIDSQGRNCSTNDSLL
Outline: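 Assay format: CHO-ADRB2 cells, 18-20hr seeding at 37C/5% CO2, then compound plus 1nM isoproterenol agonist mix for 0.5hr RT. Homogeneous time-resolved fluorescence cAMP detection after 1hr, expressed as 665/615 nm ratio.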

[19] = biological target: Beta-2 adrenergic receptor (Homo sapiens) (UniProt P07550); experiment: Adrenergic beta2 receptor (ADRB2) small molecule agonists, cell-based qHTS assay (AID 1963593); also: potency is read from the fitted curve at half-maximal effect;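 as to activation: CHO cells stably overexpressing human ADRB2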
Outline: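 CHO cells stably over-expressing ADRB2 were plated overnight at 37C, then dosed with compounds plus a stimulation mix containing 100uM IBMX and 25uM Ro-20-1724 for 0.5hr at room temperature. cAMP was measured by HTRF competition, 1hr.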

[20] = biological target: D(2) dopamine receptor (Homo sapiens) (UniProt P14416); experiment: Dopamine D2 receptor (DRD2) small molecule agonists, cell-based qHTS assay (AID 1963594); also: nearly all actives have a fitted effect of over 35% in size
Sequence of D(2) dopamine receptor (Homo sapiens) (P14416 whole entry, looked up): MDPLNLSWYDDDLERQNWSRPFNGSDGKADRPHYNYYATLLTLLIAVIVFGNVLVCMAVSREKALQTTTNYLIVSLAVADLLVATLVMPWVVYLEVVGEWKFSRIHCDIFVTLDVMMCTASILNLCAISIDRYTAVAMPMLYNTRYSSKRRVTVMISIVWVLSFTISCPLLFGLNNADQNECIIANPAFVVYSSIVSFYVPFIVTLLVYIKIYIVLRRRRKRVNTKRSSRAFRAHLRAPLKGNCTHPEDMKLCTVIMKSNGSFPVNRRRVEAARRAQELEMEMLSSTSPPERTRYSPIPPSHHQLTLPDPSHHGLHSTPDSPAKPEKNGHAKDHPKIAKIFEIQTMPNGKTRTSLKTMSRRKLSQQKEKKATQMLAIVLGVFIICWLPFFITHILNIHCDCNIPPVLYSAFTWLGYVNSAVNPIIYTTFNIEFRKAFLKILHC
Outline: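 HEK293 cells stably expressing human DRD2, pre-treated with PDE inhibitor Ro20-1724 (0.1 mM final) and compound 10 min at room temperature, then stimulated with NKH477 (200nM […]) for 30 min. cAMP read by HTRF (665/620 nm).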
% is scaled to controls: 0 for no effect and ±100 for the full control effect.

Cc1ccc(C(=O)Nc2ccc(S(=O)(=O)O)c3cc(S(=O)(=O)O)cc(S(=O)(=O)O)c23)cc1NC(=O)c1cccc(NC(=O)Nc2cccc(C(=O)Nc3cc(C(=O)Nc4ccc(S(=O)(=O)O)c5cc(S(=O)(=O)O)cc(S(=O)(=O)O)c45)ccc3C)c2)c1
inactive: Potency [1] | Potency [2] | Potency [3] | Potency [4] | Potency [5] | Potency [6] | Potency [7] | Potency [8] | Potency [9] | Potency [10] | Potency [11] | Potency [12] | Potency [13] | Potency [14] | Potency [15] | Potency [16] | Potency [17] | Potency [18] | Potency [19] | Potency [20]

Cc1cccc2c1ccc1ccccc12
inactive: Potency [1] | Potency [2] | Potency [3] | Potency [4] | Potency [5] | Potency [6] | Potency [7] | Potency [8] | Potency [9] | Potency [10] | Potency [11] | Potency [12] | Potency [13] | Potency [14] | Potency [15] | Potency [16] | Potency [17] | Potency [18]

CC(C)(CO)[C@@H](O)C(=O)NCCC(=O)O
inactive: Potency [1] | Potency [2] | Potency [3] | Potency [4] | Potency [5] | Potency [6] | Potency [7] | Potency [8] | Potency [9] | Potency [10] | Potency [11] | Potency [12] | Potency [13] | Potency [14] | Potency [15] | Potency [16] | Potency [17] | Potency [18] | Potency [19] | Potency [20]

CC1(C)[C@H]2CC[C@](C)(C2)[C@H]1O
inactive: Potency [1] | Potency [2] | Potency [3] | Potency [4] | Potency [5] | Potency [6] | Potency [7] | Potency [8] | Potency [9] | Potency [10] | Potency [11] | Potency [12] | Potency [13] | Potency [14] | Potency [15] | Potency [16] | Potency [17] | Potency [18] | Potency [19] | Potency [20]

NNc1nncc2ccccc12
active: Potency [1] 30.6 µM | Potency [8] 32.4 µM
inactive: activity change, negative = cytotoxicity [1] -11.5% [at 19 µM] | Potency [3] | Potency [4] | Potency [5] | Potency [6] | Potency [7] | activity change, negative = cytotoxicity [8] -0.157% [at 13.5 µM] | activity change, negative = cytotoxicity [9] 0.405% [at 13.5 µM] | Potency [10] | Potency [11] | activation [16] 0.777% [at 19 µM] | Potency [17] | Potency [18] | Potency [20]

CC(=O)Nc1ccc(N=Nc2cc(C)ccc2O)cc1
inactive: Potency [1] | Potency [2] | Potency [3] | Potency [4] | Potency [5] | Potency [6] | Potency [7] | Potency [8] | Potency [9] | Potency [10] | Potency [11] | Potency [12] | Potency [13] | Potency [14] | Potency [15] | Potency [16] | Potency [17] | Potency [18] | Potency [19] | Potency [20]

NS(=O)(=O)c1cc2c(cc1C(F)(F)F)NC(Cc1ccccc1)NS2(=O)=O (centres undefined)
inactive: Potency [1] | Potency [2] | Potency [3] | Potency [4] | Potency [5] | Potency [6] | Potency [7] | Potency [8] | Potency [9] | Potency [10] | Potency [11] | Potency [12] | Potency [13] | Potency [14] | Potency [15] | Potency [16] | Potency [17] | Potency [18] | Potency [20]
active: Potency [19] 1.5 µM
